This is an account of results in PMC4336329 (PLoS ONE, 2015).

About 14,000 (4.5%) of roughly 310,000 compounds showed an effect of 50% or more. The effect is printed as a negative number. The entries come from a sample that favours strong results as a whole.
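Note: peak tail current of the secondary pulse compared with the same well before compound.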

For the experiment, the target named is human ether-à-go-go-related gene (hERG) potassium channel (human, UniProt Q12809). The experiment in a line: primary screen, population patch clamp on CHO cells stably expressing hERG; higher = less effect of the substance.
Sequence of human ether-à-go-go-related gene (hERG) potassium channel (Q12809 whole entry, looked up): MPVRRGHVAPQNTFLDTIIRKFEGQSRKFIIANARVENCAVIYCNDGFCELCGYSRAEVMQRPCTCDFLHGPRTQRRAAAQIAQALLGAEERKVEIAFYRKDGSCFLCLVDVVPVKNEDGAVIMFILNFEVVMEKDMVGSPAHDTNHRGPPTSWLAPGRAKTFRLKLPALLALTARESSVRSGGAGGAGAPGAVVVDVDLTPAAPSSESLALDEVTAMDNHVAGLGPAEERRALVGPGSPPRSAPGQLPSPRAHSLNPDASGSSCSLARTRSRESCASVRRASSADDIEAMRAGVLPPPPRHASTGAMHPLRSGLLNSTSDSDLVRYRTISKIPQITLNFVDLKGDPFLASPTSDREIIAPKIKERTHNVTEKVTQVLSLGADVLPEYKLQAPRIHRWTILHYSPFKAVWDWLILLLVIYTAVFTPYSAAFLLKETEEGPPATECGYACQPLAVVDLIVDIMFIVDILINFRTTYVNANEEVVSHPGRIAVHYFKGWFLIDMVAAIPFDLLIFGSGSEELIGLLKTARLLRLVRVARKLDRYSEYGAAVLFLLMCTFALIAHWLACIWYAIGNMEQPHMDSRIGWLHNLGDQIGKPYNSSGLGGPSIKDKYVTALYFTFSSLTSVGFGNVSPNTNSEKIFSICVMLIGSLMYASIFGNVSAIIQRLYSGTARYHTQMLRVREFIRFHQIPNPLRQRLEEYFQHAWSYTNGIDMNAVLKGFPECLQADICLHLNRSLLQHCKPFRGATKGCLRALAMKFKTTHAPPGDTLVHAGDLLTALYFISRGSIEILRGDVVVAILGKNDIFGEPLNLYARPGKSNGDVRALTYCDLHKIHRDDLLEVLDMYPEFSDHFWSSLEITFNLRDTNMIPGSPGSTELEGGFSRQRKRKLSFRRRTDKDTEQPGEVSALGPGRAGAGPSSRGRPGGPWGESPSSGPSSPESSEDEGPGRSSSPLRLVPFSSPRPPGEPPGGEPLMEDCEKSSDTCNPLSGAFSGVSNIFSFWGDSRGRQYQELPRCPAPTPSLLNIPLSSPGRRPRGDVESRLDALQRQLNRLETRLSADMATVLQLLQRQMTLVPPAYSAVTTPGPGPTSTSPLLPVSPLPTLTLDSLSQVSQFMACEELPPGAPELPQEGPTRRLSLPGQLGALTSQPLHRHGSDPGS
Turning to `S=c1nc(NCCc2ccccc2Cl)c2ccccc2[nH]1`, the “hERG current change (%, negative = inhibition) at 10uM” value is 20%.
As for `Cc1oc(-c2ccc(Cl)cc2)nc1CN1CCC(C(=O)NCC2CCCO2)CC1` (stereo not drawn), the “hERG current change (%, negative = inhibition) at 10uM” value is -70.1%.
In the case of `Cc1ccccc1-n1ncc2c1CC(C)(C)CC2NC(=O)CCC1=NNC(=O)CC1` (stereo not drawn), the “hERG current change (%, negative = inhibition) at 10uM” value is recorded as -75.9%.
With `CCN(CC)C(=O)CSc1nnc(-c2ccncc2)n1N`, the “hERG current change (%, negative = inhibition) at 10uM” value is 13.4%.
The figure for `Clc1cccc(CN2CCc3c([nH]c4ccccc34)C2)c1` is -31.9%.
For the molecule `CCn1cc(/C=N\NC(=O)Cc2ccc(Cl)cc2)cn1`, the “hERG current change (%, negative = inhibition) at 10uM” value is -12%.
On to `CCN(CC)C(=O)Cn1c(=O)n(CCC(=O)Nc2ccc(F)cc2)c(=O)c2sccc21`, for which the “hERG current change (%, negative = inhibition) at 10uM” value was 14.9%.
As for `Cc1ccccc1N1CCN(C(=O)CN2C(=O)c3ccccc3C2=O)CC1`, the “hERG current change (%, negative = inhibition) at 10uM” value was -11.8%.
Regarding `CCOC(=O)CSc1ccc2nnc(-c3cccnc3)n2n1`, the “hERG current change (%, negative = inhibition) at 10uM” value amounted to -31%.
Consider `COc1ccccc1NC(=O)COC(=O)c1ccccc1OCC(=O)Nc1ccc(SC(F)F)cc1`, for which the “hERG current change (%, negative = inhibition) at 10uM” value is recorded as 1.67%.
On to `CC(C)(SC(=S)N1CCCCCC1)C(=O)O`, for which the “hERG current change (%, negative = inhibition) at 10uM” value is reported as 24.3%.
In the case of `CC(=O)Nc1ccc2nc(-c3cccn3C)[nH]c2c1`, the “hERG current change (%, negative = inhibition) at 10uM” value is on record as 12.8%.
Turning to `O=C(COC(=O)c1ccc(F)cc1F)Nc1cccnc1Cl`, the “hERG current change (%, negative = inhibition) at 10uM” value is -56.3%.
Turning to `COc1cccc(-c2cccc(NC(=O)C3CCN(Cc4ccc(CO)o4)CC3)c2)c1`, the “hERG current change (%, negative = inhibition) at 10uM” value is -32.5%.
Consider `Cc1cccc(OCC(=O)OCC(=O)N2CCN(C(=O)c3ccco3)CC2)c1C`, for which the “hERG current change (%, negative = inhibition) at 10uM” value was -31.8%.
In the case of `COc1cc(-c2nc(CN3CCCCC3CCNC(C)=O)c(C)o2)ccc1F` (stereo not drawn), the “hERG current change (%, negative = inhibition) at 10uM” value was -66.6%.
Take `CC(Oc1ccc(Br)cc1)C(=O)Nc1ccc(S(=O)(=O)N(C)C2CCN(C)CC2)cc1` (stereo not drawn): the “hERG current change (%, negative = inhibition) at 10uM” value is -26.7%.
With `COc1ccc2[nH]c3c(NCCN(C(C)C)C(C)C)ncnc3c2c1`, the “hERG current change (%, negative = inhibition) at 10uM” value was -70.7%.
Regarding `CC(C)c1ccc(NC(=O)CNC(=O)Cn2ccc3ccccc3c2=O)cc1`, the “hERG current change (%, negative = inhibition) at 10uM” value was 16.7%.
Regarding `O=C(CCC1CCCC1)Nc1ccon1`, the “hERG current change (%, negative = inhibition) at 10uM” value is 12.2%.
Consider `Cc1ccc(S(=O)(=O)CCC(=O)OC(C)C(=O)NC2CCCCC2C)cc1` (stereo not drawn), for which the “hERG current change (%, negative = inhibition) at 10uM” value is -1.21%.
`CC(=O)c1cc(NC(=O)c2ccccc2)c(=O)oc1/C=C/N(C)C`: the “hERG current change (%, negative = inhibition) at 10uM” value was -12.1%.
Take `CCC(C)n1c(SCC(=O)Nc2cc(C(C)(C)C)nn2-c2ccccc2)nc2ccccc2c1=O` (stereo not drawn): the “hERG current change (%, negative = inhibition) at 10uM” value is reported as 3.57%.
`COCCNCCCOc1ccc(C(C)(C)c2ccccc2)cc1.O=C(O)C(=O)O`: the “hERG current change (%, negative = inhibition) at 10uM” value was determined as -29.3%.
The figure for `CC(=O)Cn1c(N2CCC(Cc3ccccc3)CC2)nc2c1c(=O)[nH]c(=O)n2C` is 10.3%.
The figure for `Cc1nnc(NC(=O)/C=C/c2ccco2)s1` is 26.3%; for `Cc1ccc[n+](CC(=O)c2ccccc2)c1.[Br-]` it is 13.7%; for `CC(=O)c1ccc(S(=O)(=O)NCC(=O)N2CCN(C/C=C/c3ccccc3)CC2)cc1` it is -38.7%.
For `Cc1ccc(OCCC(=O)OCC(=O)c2c(N)n(C)c(=O)n(C)c2=O)cc1`, the “hERG current change (%, negative = inhibition) at 10uM” value is given as -58.3%.
Turning to `O=C(N[C@@H](c1ccccc1)[C@@H]1C[C@H]1C(=O)O)OCc1ccccc1`, the “hERG current change (%, negative = inhibition) at 10uM” value is listed as 15.1%.
On to `CCCc1sc(N/N=C/c2ccccn2)nc1-c1ccc(Br)cc1`, for which the “hERG current change (%, negative = inhibition) at 10uM” value is 5.39%.
Take `COC(=O)c1cc(S(=O)(=O)NCc2ccc3c(c2)OCO3)cn1C`: the “hERG current change (%, negative = inhibition) at 10uM” value was -0.484%.
As to `CCN(CC)CCn1c(NC(=O)c2ccc(C)cc2)nc2ccccc21`, the “hERG current change (%, negative = inhibition) at 10uM” value is -63.2%.
On to `Clc1ccc(Cn2ncc3c(N4CCCCC4)ncnc32)cc1`, for which the “hERG current change (%, negative = inhibition) at 10uM” value is listed as -14.4%.
On to `Cc1onc(-c2ccccc2)c1C(=O)N(C)CCc1ccccn1`, for which the “hERG current change (%, negative = inhibition) at 10uM” value was 7.12%.
Next, `CCOC(=O)c1c(N2CCN(c3ccccc3)CC2)cc(C)nc1C.O=C([O-])C(=O)[O-]`: -72%; `CCCS(=O)(=O)Nc1cccc(-c2cn3c(n2)SCC3)c1`: -14.1%.
With `CN(C)[C@@H]1CCC[C@H]1OC(=O)C(c1ccccc1)c1ccccc1`, the “hERG current change (%, negative = inhibition) at 10uM” value is reported as -65.2%.
Next, `O=C(CSc1nnc(-c2cccnc2)n1Cc1ccco1)Nc1nc(-c2ccc(F)cc2)cs1`: -70.6%; `O=C(NCc1ccc2c(c1)OCO2)c1ccc2c(c1)OCCO2`: 8.03%; `Cc1ccccc1CC(=O)NCC1CCCCC1`: 1.34%.
Next, `COC(=O)C1C(=O)C2=C(CC1C)Nc1ccccc1NC2c1ccc(C)s1` (stereo not drawn): 12.8%; `CCCCN(C)CCNC(=O)c1cc2c(-c3cccc(OC)c3)nn(C)c2s1`: -49.5%; `Cl.OC(COCC1COc2ccccc2O1)CN1CCCCC1` (stereo not drawn): -43.6%.
On to `Cc1ccc(S(=O)(=O)Cc2ccc(C(=O)NCCCN3CCN(C)CC3)o2)cc1`, for which the “hERG current change (%, negative = inhibition) at 10uM” value is 15.6%.
